From PubChem BioAssay AID1159580 (chemical genetic matrix, 2015)
Several values for one entry are separate records, joined by “and”; a condition that tells them apart may be missing. Equal values may be shown once. The whole screen tested about 5,500 compounds, of which about 2,000 (36%) were called active. Another 18% or so got no clear call; they are omitted. No stated cut-off is given here; in the data, active means normalized growth mostly below about 0.91 (no sharp cut-off); inconclusive means no clear call, values can overlap the other calls; inactive means mostly above about 0.92. The list shows a part of the results.

Experiment: chemical genetic growth profiling, strain panel (AID 1159580);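 further: tested at 20 µM; growth read once vehicle control cultures reached saturation at 30 °C; 1 = growth at the plate median or of vehicle wells; lower values mean less growth of the strain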
Settings: S. cerevisiae deletion strains, growth OD
[1] = locus YHR030C, strain SLT2, active compounds read low
[2] = locus YHR079C, strain IRE1, active compounds read low
[3] = locus YJL095W, strain BCK1, active compounds read low
[4] = locus YJR066W, strain TOR1, active compounds read low
[5] = locus YLR113W, strain HOG1, active compounds read low
[6] = locus YNL183C, strain NPR1, active compounds read low
[7] = locus YOR231W, strain MKK1, active compounds read low
[8] = locus YPL256C, strain CLN2, active compounds read low

Measured: normalized growth

CC(C)CCCC(C)C1CCC2C3CC[C@H]4C[C@H](O)CC[C@]4(C)C3CC[C@]12C (stereo partly drawn)
inactive: [1] 0.98 | [2] 0.985 | [3] 0.992 | [4] 0.919 | [5] 0.985 | [6] 0.916 | [7] 0.991 | [8] 0.981

CC(C)CCCC(C)[C@H]1CCC2C3CC=C4CC(=O)CC[C@]4(C)C3CC[C@@]21C (stereo partly drawn)
active: locus YLR262C, strain YPT6 (second series), active compounds read low 0.855 | locus YLR418C, strain cdc73, active compounds read low 0.753 | locus YNL307C, strain MCK1, active compounds read low 0.842
inactive: locus YAL021C, strain ccr4, active compounds read low 0.976 | locus YAL026C, strain drs2, active compounds read low 0.985 | locus YAL030W, strain snc1, active compounds read low 0.989 | locus YBL061C, strain skt5, active compounds read low 1 | locus YBR009C, strain hhf1, active compounds read low 1.04 | locus YBR021W, strain FUR4, active compounds read low 0.962 | locus YBR023C, strain chs3, active compounds read low 0.988 | locus YBR171W, strain sec66, active compounds read low 0.992 | locus YBR229C, strain ROT2, active compounds read low 0.961 | locus YBR231C, strain swc5, active compounds read low 1.01 | locus YBR279W, strain paf1, active compounds read low 1 | locus YCL011C, strain gbp2, active compounds read low 0.986 | locus YCL016C, strain dcc1, active compounds read low 1 | locus YCL029C, strain bik1, active compounds read low 0.999 | locus YCL061C, strain MRC1, active compounds read low 0.99 | locus YCL069W, strain vba3, active compounds read low 0.994 | locus YCR088W, strain abp1, active compounds read low 0.99 | locus YDL005C, strain med2, active compounds read low 0.99 | locus YDL035C, strain GPR1, active compounds read low 0.953 | locus YDL040C, strain nat1, active compounds read low 0.975 | locus YDL074C, strain BRE1, active compounds read low 0.937 | locus YDL101C, strain DUN1, active compounds read low 0.971 | locus YDL185W, strain tfp1, active compounds read low 0.982 | locus YDL192W, strain arf1, active compounds read low 0.932 | locus YDR001C, strain nth1, active compounds read low 0.99 | locus YDR069C, strain doa4, active compounds read low 1 | locus YDR101C, strain arx1, active compounds read low 1.03 | locus YDR137W, strain rgp1, active compounds read low 0.895 | locus YDR150W, strain NUM1, active compounds read low 0.978 | locus YDR159W, strain sac3, active compounds read low 0.999 | locus YDR162C, strain NBP2, active compounds read low 0.939 | locus YDR195W, strain ref2 1.03 | locus YDR297W, strain sur2, active compounds read low 0.994 | locus YDR318W, strain mcm21, active compounds read low 0.922 | locus YDR334W, strain swr1, active compounds read low 0.968 | locus YDR335W, strain msn5, active compounds read low 0.984 | locus YDR388W, active compounds read low 0.964 | locus YDR392W, strain spt3, active compounds read low 0.932 | locus YDR502C, strain sam2, active compounds read low 0.947 | locus YEL003W, strain gim4, active compounds read low 0.987 | locus YEL037C, strain rad23, active compounds read low 0.986 | locus YEL061C, strain CIN8 (second series), active compounds read low 0.991 | locus YEL061C, strain CIN8, active compounds read low 0.988 | locus YER015W, strain faa2, active compounds read low 0.992 | locus YER016W, strain bim1, active compounds read low 0.987 | locus YER110C, active compounds read low 0.98 | locus YER111C, strain swi4, active compounds read low 0.997 | locus YER155C, strain BEM2 (second series), active compounds read low 1.01 | locus YER155C, strain BEM2, active compounds read low 1.01 | locus YER167W, strain BCK2, active compounds read low 0.993 | locus YFR010W, strain ubp6, active compounds read low 0.991 | locus YGL078C, strain dbp3, active compounds read low 0.98 | locus YGL086W, strain mad1, active compounds read low 0.997 | locus YGL167C, strain pmr1, active compounds read low 0.996 | locus YGL173C, strain kem1, active compounds read low 0.995 | locus YGL227W, strain vid30, active compounds read low 0.995 | locus YGL240W, strain doc1, active compounds read low 1.04 | locus YGL248W, strain PDE1, active compounds read low 0.922 | locus YGL253W, strain hxk2, active compounds read low 0.976 | locus YGR135W, strain pre9, active compounds read low 0.942 | locus YGR252W, strain gcn5, active compounds read low 0.839 | locus YHR013C, strain ard1, active compounds read low 0.989 | locus YHR027C, strain rpn1, active compounds read low 0.987 | [1] 1 and 1.02 | locus YHR079C, strain IRE1 (second series), active compounds read low 0.992 | [2] 0.997 | locus YHR094C, strain hxt1, active compounds read low 0.986 | locus YHR129C, strain ARP1, active compounds read low 0.974 | locus YHR142W, strain chs7, active compounds read low 0.903 | locus YHR200W, strain rpn10, active compounds read low 0.958 | locus YIL066C, strain RNR3, active compounds read low 0.952 | locus YIL073C, strain SPO22, active compounds read low 0.936 | locus YIL125W, strain kgd1, active compounds read low 0.987 | locus YIR030C, strain dcg1, active compounds read low 0.979 | locus YJL092W, strain hpr5, active compounds read low 0.978 | locus YJL095W, strain BCK1 (second series), active compounds read low 0.989 | [3] 0.83 and 1 | locus YJL115W, strain asf1, active compounds read low 0.974 | locus YJL129C, strain trk1, active compounds read low 0.935 | locus YJL134W, strain LCB3, active compounds read low 0.982 | locus YJL154C, strain vps35, active compounds read low 0.993 | locus YJL164C, strain tpk1, active compounds read low 0.95 | locus YJL166W, strain qcr8, active compounds read low 0.986 | locus YJL168C, strain set2, active compounds read low 0.996 | locus YJL187C, strain SWE1 (second series), active compounds read low 0.968 | locus YJL187C, strain SWE1, active compounds read low 1 | locus YJR043C, strain POL32, active compounds read low 0.958 | [4] 0.928 | locus YJR075W, strain HOC1, active compounds read low 0.968 | locus YKL009W, strain mrt4, active compounds read low 0.943 | locus YKL068W, active compounds read low 0.993 | locus YKL085W, strain MDH1 (second series), active compounds read low 0.99 | locus YKL085W, strain MDH1, active compounds read low 0.99 | locus YKL160W, strain elf1, active compounds read low 0.965 | locus YKL190W, strain CNB1, active compounds read low 0.984 | locus YKR001C, strain vps1, active compounds read low 0.914 | locus YKR026C, strain gcn3, active compounds read low 0.993 | locus YKR091W, strain srl3, active compounds read low 0.994 | locus YLL001W, strain dnm1, active compounds read low 0.988 | locus YLL026W, active compounds read low 0.988 | locus YLL041C, strain sdh2, active compounds read low 0.981 | locus YLR027C, strain aat2, active compounds read low 0.981 | locus YLR039C, strain RIC1, active compounds read low 0.696 | locus YLR058C, strain SHM2, active compounds read low 0.967 | locus YLR102C, strain apc9, active compounds read low 0.989 | [5] 0.91 | locus YLR221C, strain rsa3, active compounds read low 0.949 | locus YLR258W, strain gsy2, active compounds read low 1.01 | locus YLR262C, strain YPT6, active compounds read low 0.66 | locus YLR268W, strain sec22, active compounds read low 0.974 | locus YLR320W, strain mms22, active compounds read low 0.999 | locus YLR330W, strain CHS5, active compounds read low 0.985 | locus YLR342W, strain FKS1 (second series), active compounds read low 0.946 | locus YLR342W, strain FKS1, active compounds read low 1.01 | locus YLR357W, strain rsc2, active compounds read low 1.02 | locus YLR370C, strain arc18, active compounds read low 0.99 | locus YLR371W, strain rom2, active compounds read low 0.989 | locus YLR384C, strain iki3, active compounds read low 0.995 | locus YML016C, strain PPZ1, active compounds read low 0.996 | locus YML032C, strain rad52, active compounds read low 0.91 | locus YML120C, strain ndi1, active compounds read low 0.949 | locus YML124C, strain tub3, active compounds read low 0.995 | locus YMR058W, strain fet3, active compounds read low 0.981 | locus YMR078C, strain ctf18, active compounds read low 0.981 | locus YMR125W, strain sto1, active compounds read low 0.985 | locus YMR129W, active compounds read low 1 | locus YMR205C, strain PFK2, active compounds read low 1.03 | locus YMR223W, strain ubp8, active compounds read low 0.925 | locus YMR231W, strain pep5, active compounds read low 1 | locus YMR307W, strain GAS1, active compounds read low 0.875 | locus YNL067W, strain RPL9B, active compounds read low 0.987 | locus YNL071W, strain lat1, active compounds read low 0.978 | [6] 0.937 | locus YNL209W, strain ssb2, active compounds read low 1 | locus YNL233W, strain BNI4, active compounds read low 0.932 | locus YNL248C, strain rpa49, active compounds read low 0.93 | locus YNL250W, strain rad50, active compounds read low 0.965 | locus YNL271C, strain bni1, active compounds read low 0.977 | locus YNL298W, strain CLA4, active compounds read low 0.979 | locus YNL322C, strain KRE1 (second series), active compounds read low 0.99 | locus YNL322C, strain KRE1, active compounds read low 0.991 | locus YNR049C, strain mso1, active compounds read low 0.986 | locus YNR052C, strain pop2, active compounds read low 0.98 | locus YOL006C, strain TOP1, active compounds read low 1.01 | locus YOL012C, strain htz1 1.02 | locus YOL147C, strain pex11, active compounds read low 0.989 | locus YOR001W, strain rrp6, active compounds read low 0.933 | locus YOR061W, strain CKA2, active compounds read low 0.954 | locus YOR069W, strain VPS5, active compounds read low 0.988 | locus YOR070C, strain gyp1, active compounds read low 0.978 | locus YOR080W, strain dia2, active compounds read low 0.996 | locus YOR083W, strain WHI5, active compounds read low 0.944 | locus YOR106W, strain vam3, active compounds read low 0.965 | locus YOR136W, strain idh2, active compounds read low 0.993 | locus YOR144C, strain elg1, active compounds read low 0.993 | locus YOR184W, strain ser1, active compounds read low 0.945 | [7] 0.965 | locus YOR265W, strain rbl2, active compounds read low 0.986 | locus YOR270C, strain vph1, active compounds read low 0.922 | locus YOR290C, strain snf2, active compounds read low 0.959 | locus YOR316C, strain cot1, active compounds read low 0.988 | locus YPL051W, strain arl3, active compounds read low 0.956 | locus YPL078C, strain atp4, active compounds read low 0.951 | locus YPL106C, strain sse1, active compounds read low 1.03 | locus YPL240C, strain hsp82, active compounds read low 0.989 | locus YPL241C, strain CIN2, active compounds read low 0.995 | [8] 1.01 | locus YPR119W, strain clb2, active compounds read low 1 | locus YPR141C, strain kar3, active compounds read low 0.988 | locus YPR163C, strain tif3, active compounds read low 0.977 | locus YPR167C, strain met16, active compounds read low 0.96 | strain wtn01, active compounds read low 1.02
